Test results reported in PubChem BioAssay (NCI).
About 79,000 compounds went through this panel and 15% of them were active in at least one assay; those are over-represented in the sample as a whole. A number with no mark means an inactive call. Active and inactive are the calls of the source. No stated cut-off is given here; in the data, active means growth inhibition above about 70%; inactive means the rest.

Assays:
[1] = NCI Yeast Anticancer Drug Screen. Data for the rad52 strain (AID 147);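 further: 0% = growth of vehicle-treated control cultures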; conditions: S. cerevisiae rad52 mutant growth inhibition, stronger effect = higher value
Summary of the method: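 The repair-mutant yeast strain was incubated with compounds, then growth was read and inhibition derived relative to vehicle.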

[2] = NCI Yeast Anticancer Drug Screen. Data for the wt1 strain (AID 149);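 further: 0% = growth of vehicle-treated wt1 cultures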; conditions: S. cerevisiae wt1 strain (SPY 50644) growth inhibition, stronger effect = higher value
Summary of the method: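 Yeast wt1 strain exposed to compounds; growth inhibition measured relative to vehicle-treated controls.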

[3] = NCI Yeast Anticancer Drug Screen. Data for the rad50EPP+ strain (AID 151);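 further: 0% = growth of vehicle-treated control cultures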; conditions: S. cerevisiae rad50 mutant strain, stronger effect = higher value
Summary of the method: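 Vehicle-normalised growth inhibition; rad50EPP+ yeast strain, altered in DNA damage repair, compound-treated.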

[4] = NCI Yeast Anticancer Drug Screen. Data for the rad50 strain (AID 155);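 further: 0% = growth of vehicle-only cultures of the same strain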; conditions: S. cerevisiae rad50 strain growth inhibition, stronger effect = higher value
Summary of the method: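 Yeast carrying a defined DNA repair defect were exposed to test compounds, and growth was compared with vehicle-treated controls to give percent inhibition.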

[5] = NCI Yeast Anticancer Drug Screen. Data for the mec2-1 strain (AID 157); conditions: S. cerevisiae mec2-1 strain, stronger effect = higher value
Summary of the method: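 Mutant yeast (mec2-1) grown with compound; growth inhibition relative to vehicle control reported.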

[6] = NCI Yeast Anticancer Drug Screen. Data for the rad14 strain (AID 159);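 further: 0% = growth of vehicle-treated control cultures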; conditions: S. cerevisiae rad14 strain growth inhibition, stronger effect = higher value
Summary of the method: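 Yeast cells carrying a defined DNA-repair defect were exposed to compounds, and growth inhibition was calculated relative to vehicle-treated control cultures.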

[7] = NCI Yeast Anticancer Drug Screen. Data for the sgs1 mgt1 strain (AID 161);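 further: 0% = growth of cultures given vehicle only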; conditions: S. cerevisiae sgs1 mgt1 strain, stronger effect = higher value
Summary of the method: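 Yeast cells carrying a defined DNA-repair defect were exposed to test compounds. Growth inhibition was measured relative to vehicle-treated controls.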

[8] = NCI Yeast Anticancer Drug Screen. Data for the CLN2oe strain (AID 163);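 further: 0% = growth of vehicle-only control cultures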; conditions: S. cerevisiae CLN2oe strain, stronger effect = higher value
Summary of the method: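 Compounds are applied to yeast harbouring a defined cell-cycle control change; reduced growth compared with vehicle-treated controls gives the value.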

[9] = NCI Yeast Anticancer Drug Screen. Data for the cln2 rad14 strain (AID 165);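 further: 0% = growth equal to vehicle treated cultures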; conditions: S. cerevisiae cln2 rad14 strain, stronger effect = higher value
Summary of the method: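 Readout is yeast growth inhibition versus vehicle-treated controls, using a strain with cln2 and rad14 alterations exposed to compound.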

[10] = NCI Yeast Anticancer Drug Screen. Data for the bub3 strain (AID 167); conditions: S. cerevisiae bub3 mutant strain, stronger effect = higher value
Summary of the method: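 Compounds were applied to a genetically altered yeast strain carrying a cell-cycle control defect. Growth inhibition was scored against vehicle-treated controls.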

[11] = NCI Yeast Anticancer Drug Screen. Data for the wt2 strain (AID 169);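 further: 0% = growth of vehicle-treated yeast cultures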; conditions: S. cerevisiae wt2 strain growth inhibition, stronger effect = higher value
Summary of the method: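 Against vehicle-treated controls, the growth of yeast exposed to each compound was compared, and the inhibition was recorded.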

[12] = NCI Yeast Anticancer Drug Screen. Data for the mlh1 strain (AID 171);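 further: 0% = growth of vehicle-treated control cultures of the same strain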; conditions: S. cerevisiae mlh1 strain growth inhibition, stronger effect = higher value
Summary of the method: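 Measured: yeast growth. Reference: vehicle-treated controls. Organism: strain with a defined alteration affecting DNA damage repair or cell cycle control, treated with compound.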

[13] = NCI Yeast Anticancer Drug Screen. Data for the sgs1 strain (AID 173);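 further: 0% = growth of vehicle-only control cultures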; conditions: S. cerevisiae sgs1 mutant, stronger effect = higher value
Summary of the method: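 Each compound was added to cultures of the altered yeast strain. Growth was recorded, and inhibition was derived by comparison with vehicle controls.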

[14] = NCI Yeast Anticancer Drug Screen. Data for the mlh1 rad18 strain (AID 175); conditions: S. cerevisiae mlh1 rad18 strain growth inhibition, stronger effect = higher value
Summary of the method: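 Genetically defined yeast (DNA repair-deficient) exposed to compounds; growth inhibition determined relative to vehicle.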

[15] = NCI Yeast Anticancer Drug Screen. Data for the rad18 strain (AID 177); conditions: S. cerevisiae rad18 mutant growth inhibition, stronger effect = higher value
Summary of the method: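 Vehicle-treated cultures served as the baseline for scoring compound-induced growth inhibition in DNA-repair-mutant yeast.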

[16] = NCI Yeast Anticancer Drug Screen. Data for the mgt1 strain (AID 153); conditions: S. cerevisiae mgt1 mutant growth inhibition, stronger effect = higher value
Summary of the method: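 Vehicle-normalized growth inhibition is determined in mgt1 yeast, a strain selected for a defined alteration in DNA repair or cell cycle control.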

[17] = at 5.0 µM (retest, dose inferred, filed as 0.5)
[18] = at 50.0 µM (retest, dose inferred, filed as 5.0)

O=[N+]([O-])c1cccc([N+](=O)[O-])c1S(=O)(=O)c1ccccc1
growth inhibition ([1]; at 1.2 µM): 87% (active)
growth inhibition ([1]; at 3.7 µM): 93% (active)
growth inhibition ([1]; at 11.0 µM): 97% (active)
growth inhibition ([1]; at 33.0 µM): 98% (active)
growth inhibition ([1]; at 100.0 µM): 97% (active)
growth inhibition ([2]; at 1.2 µM): 20%
growth inhibition ([2]; at 3.7 µM): 33%
growth inhibition ([2]; at 11.0 µM): 67%
growth inhibition ([2]; at 33.0 µM): 89% (active)
growth inhibition ([2]; at 100.0 µM): 93% (active)
growth inhibition ([3]; at 1.2 µM): 76% (active)
growth inhibition ([3]; at 3.7 µM): 88% (active)
growth inhibition ([3]; at 11.0 µM): 93% (active)
growth inhibition ([3]; at 33.0 µM): 94% (active)
growth inhibition ([3]; at 100.0 µM): 92% (active)
growth inhibition ([4]; at 1.2 µM): 83% (active)
growth inhibition ([4]; at 3.7 µM): 91% (active)
growth inhibition [4, 17]: 82% (active)
growth inhibition ([4]; at 11.0 µM): 95% (active)
growth inhibition ([4]; at 33.0 µM): 97% (active)
growth inhibition [4, 18]: 87% (active)
growth inhibition ([4]; at 50.0 µM): 82.8% (active)
growth inhibition ([4]; at 100.0 µM): 96% (active)
growth inhibition ([5]; at 1.2 µM): 19%
growth inhibition ([5]; at 3.7 µM): 37%
growth inhibition [5, 17]: 14%
growth inhibition ([5]; at 11.0 µM): 87% (active)
growth inhibition ([5]; at 33.0 µM): 96% (active)
growth inhibition [5, 18]: 91% (active)
growth inhibition ([5]; at 50.0 µM): 83.3% (active)
growth inhibition ([5]; at 100.0 µM): 95% (active)
growth inhibition ([6]; at 1.2 µM): -13%
growth inhibition ([6]; at 3.7 µM): 0%
growth inhibition ([6]; at 11.0 µM): 59%
growth inhibition ([6]; at 33.0 µM): 92% (active)
growth inhibition ([6]; at 100.0 µM): 92% (active)
growth inhibition [7, 17]: 2%
growth inhibition [7, 18]: 33%
growth inhibition ([7]; at 50.0 µM): 65.1%
growth inhibition ([8]; at 1.2 µM): 7%
growth inhibition ([8]; at 3.7 µM): 4%
growth inhibition ([8]; at 11.0 µM): 52%
growth inhibition ([8]; at 33.0 µM): 84% (active)
growth inhibition ([8]; at 100.0 µM): 85% (active)
growth inhibition [9, 17]: -8%
growth inhibition [9, 18]: 76% (active)
growth inhibition ([9]; at 50.0 µM): 34.8%
growth inhibition ([10]; at 1.2 µM): 0%
growth inhibition ([10]; at 3.7 µM): 8%
growth inhibition [10, 17]: 5%
growth inhibition ([10]; at 11.0 µM): 56%
growth inhibition ([10]; at 33.0 µM): 92% (active)
growth inhibition [10, 18]: 88% (active)
growth inhibition ([10]; at 50.0 µM): 77.6% (active)
growth inhibition ([10]; at 100.0 µM): 81% (active)
growth inhibition ([11]; at 1.2 µM): 1%
growth inhibition ([11]; at 3.7 µM): 22%
growth inhibition ([11]; at 11.0 µM): 60%
growth inhibition ([11]; at 33.0 µM): 90% (active)
growth inhibition ([11]; at 100.0 µM): 94% (active)
growth inhibition ([12]; at 1.2 µM): -1%
growth inhibition ([12]; at 3.7 µM): 22%
growth inhibition ([12]; at 11.0 µM): 76% (active)
growth inhibition ([12]; at 33.0 µM): 97% (active)
growth inhibition ([12]; at 100.0 µM): 95% (active)
growth inhibition ([13]; at 1.2 µM): 22%
growth inhibition ([13]; at 3.7 µM): 42%
growth inhibition ([13]; at 11.0 µM): 75% (active)
growth inhibition ([13]; at 33.0 µM): 95% (active)
growth inhibition ([13]; at 100.0 µM): 94% (active)
growth inhibition [14, 17]: 41%
growth inhibition [14, 18]: 76% (active)
growth inhibition ([14]; at 50.0 µM): 87.9% (active)
growth inhibition ([15]; at 1.2 µM): 17%
growth inhibition ([15]; at 3.7 µM): 30%
growth inhibition ([15]; at 11.0 µM): 82% (active)
growth inhibition ([15]; at 33.0 µM): 95% (active)
growth inhibition ([15]; at 100.0 µM): 95% (active)

COc1ccc(-c2cn(-c3ccc(I)cc3)c3ncnc(N)c23)cc1
growth inhibition ([1]; at 1.2 µM): -2%
growth inhibition ([1]; at 3.7 µM): -5%
growth inhibition ([1]; at 11.0 µM): -9%
growth inhibition ([1]; at 33.0 µM): -7%
growth inhibition ([1]; at 100.0 µM): -8%
growth inhibition ([2]; at 1.2 µM): -4%
growth inhibition ([2]; at 3.7 µM): -4%
growth inhibition ([2]; at 11.0 µM): -10%
growth inhibition ([2]; at 33.0 µM): -11%
growth inhibition ([2]; at 100.0 µM): -2%
growth inhibition ([3]; at 1.2 µM): -2%
growth inhibition ([3]; at 3.7 µM): 1%
growth inhibition ([3]; at 11.0 µM): 6%
growth inhibition ([3]; at 33.0 µM): 8%
growth inhibition ([3]; at 100.0 µM): 6%
growth inhibition ([16]; at 1.2 µM): -6%
growth inhibition ([16]; at 3.7 µM): -8%
growth inhibition ([16]; at 11.0 µM): -11%
growth inhibition ([16]; at 33.0 µM): 2%
growth inhibition ([16]; at 100.0 µM): 17%
growth inhibition ([4]; at 1.2 µM): -2%
growth inhibition ([4]; at 3.7 µM): -2%
growth inhibition [4, 17]: 4%
growth inhibition ([4]; at 11.0 µM): -2%
growth inhibition ([4]; at 33.0 µM): 1%
growth inhibition [4, 18]: 69%
growth inhibition ([4]; at 50.0 µM): 14.8%
growth inhibition ([4]; at 100.0 µM): -10%
growth inhibition ([5]; at 1.2 µM): -4%
growth inhibition ([5]; at 3.7 µM): -4%
growth inhibition [5, 17]: -6%
growth inhibition ([5]; at 11.0 µM): -5%
growth inhibition ([5]; at 33.0 µM): 0%
growth inhibition [5, 18]: 78% (active)
growth inhibition ([5]; at 50.0 µM): 1.7%
growth inhibition ([5]; at 100.0 µM): 1%
growth inhibition [7, 17]: 39%
growth inhibition [7, 18]: 82% (active)
growth inhibition ([7]; at 50.0 µM): -11.2%
growth inhibition ([8]; at 1.2 µM): -7%
growth inhibition ([8]; at 3.7 µM): -8%
growth inhibition ([8]; at 11.0 µM): -2%
growth inhibition ([8]; at 33.0 µM): 9%
growth inhibition ([8]; at 100.0 µM): 4%
growth inhibition [9, 17]: 4%
growth inhibition [9, 18]: 65%
growth inhibition ([9]; at 50.0 µM): -0.5%
growth inhibition ([10]; at 1.2 µM): -2%
growth inhibition ([10]; at 3.7 µM): -2%
growth inhibition [10, 17]: 12%
growth inhibition ([10]; at 11.0 µM): -3%
growth inhibition ([10]; at 33.0 µM): 0%
growth inhibition [10, 18]: 72% (active)
growth inhibition ([10]; at 50.0 µM): 13.2%
growth inhibition ([10]; at 100.0 µM): 0%
growth inhibition ([12]; at 1.2 µM): -2%
growth inhibition ([12]; at 3.7 µM): -5%
growth inhibition ([12]; at 11.0 µM): -5%
growth inhibition ([12]; at 33.0 µM): 10%
growth inhibition ([12]; at 100.0 µM): 9%
growth inhibition ([13]; at 1.2 µM): -4%
growth inhibition ([13]; at 3.7 µM): -5%
growth inhibition ([13]; at 11.0 µM): -3%
growth inhibition ([13]; at 33.0 µM): 26%
growth inhibition ([13]; at 100.0 µM): 29%
growth inhibition [14, 17]: 4%
growth inhibition [14, 18]: -17%
growth inhibition ([14]; at 50.0 µM): 14.2%
growth inhibition ([15]; at 1.2 µM): -5%
growth inhibition ([15]; at 3.7 µM): -9%
growth inhibition ([15]; at 11.0 µM): -10%
growth inhibition ([15]; at 33.0 µM): -4%
growth inhibition ([15]; at 100.0 µM): 0%
